This note sets out measurements from PubChem BioAssay (Tox21).

Values without a mark were called inactive. Records with an inconclusive call do not appear. Calls of active or inactive are those of the source. Unless noted, calls follow the shape of the dose curve; as a rule, active = well fitted curve in the direction sought with a large enough effect in the repeat runs; inconclusive = weak or mixed curves; inactive = no such curve, though single readings can be large; an effect the other way counts as inactive or inconclusive.

Experiment [1] can be described thus: qHTS assay to identify small molecule antagonists of the sonic hedgehog signaling (Shh) pathway (AID 1259369; calls by dose curve; also: nearly all actives have a fitted effect of over 45% in size; also: potency is read from the fitted curve at half-maximal effect). The procedure, abridged:
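Read-out is luminescence from a firefly luciferase gene controlled by the Gli1 response element, in 3T3Gli1-Luc cells pre-incubated 4hr then exposed to compounds and conditioned medium for 24hr.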
A general note: qHTS replaces the single test concentration by a dilution series.

The target of experiment [2] is Estrogen receptor beta (Homo sapiens) (UniProt Q92731). The experiment is described as follows: qHTS assay to identify small molecule agonists of the estrogen receptor beta (ER-beta) signaling pathway (AID 1259377; active = well fitted activation curve with a large enough effect in the signal ratio in the repeat runs, not every such curve was filed as active; the % refers to the signal ratio). The procedure, abridged:
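Read-out: beta-lactamase FRET fluorescence. Cell line: ER-beta-UAS-bla HEK293T in 2% charcoal-stripped FBS. Exposure: 16 hr at 37C. Substrate step: 2 h at room temperature.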

Experiment [3] in a line: qHTS assay to identify small molecule agonists of the androgen receptor (AR) signaling pathway in the presence of an antagonist - cell viability counter screen (AID 1259379). Also: nearly all actives have a fitted effect of over 25% in size. Also: potency is read from the fitted curve at half-maximal effect. In outline:
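Each compound was tested at 15 concentrations on MDA-kb2 cells in the presence of 3.0uM nilutamide. Viability was measured by CellTiter-Fluor fluorescence after a 16 hr incubation at 37C in a CO2-free atmosphere.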

A short description of experiment [4]: qHTS assay to identify small molecule agonists of the estrogen receptor beta (ER-beta) signaling pathway - cell viability counter screen (AID 1259380). Also: nearly all actives have a fitted effect of over 30% in size. Also: potency is read from the fitted curve at half-maximal effect. In outline: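 Compounds dissolved in DMSO were pin-transferred onto ER-beta-UAS-bla HEK293T cells that had settled 6 hr, and exposure ran 16 hr at 37C. Following the reporter read, CellTiter-Glo luminescence after 30 min at room temperature indicated cytotoxicity.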

Experiment [5] has as its target Androgen receptor (Homo sapiens) (UniProt P10275). Nature of the experiment: qHTS assay to identify small molecule agonists of the androgen receptor (AR) signaling pathway in the presence of an antagonist (AID 1259381; calls by dose curve; also: nearly all actives have a fitted effect of over 15% in size). The procedure, abridged:
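Plated MDA-kb2 cells (3,000/well) were pre-incubated 5hr, given nilutamide (3.0uM final) or buffer, then dosed with compounds in DMSO at 15 concentrations. Luciferase activity was quantified by luminescence after 16hr at 37C.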

A short description of experiment [6]: qHTS assay to identify small molecule antagonists of the estrogen receptor beta (ER-beta) signaling pathway - cell viability counter screen (AID 1259382).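 Also: HEK293T cells carrying ER-beta-UAS-bla reporter stimulated with estradiol; series mostly up to about 92 µM; nearly all actives have a fitted effect of over 55% in size.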 In outline: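 CellTiter-Glo ATP luminescence measured after the LiveBLAzer read in the same wells; ER-beta-UAS-bla HEK293T cells, 16 hr compound treatment with 1nM 17-beta-estradiol agonist at 37C, 5% CO2.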

The target of experiment [7] is Estrogen receptor (Homo sapiens) (UniProt P03372). The experiment is described as follows: qHTS assay to identify small molecule agonists of the estrogen receptor alpha (ER-alpha) signaling pathway in the presence of an antagonist (AID 1259383; calls by dose curve; also: nearly all actives have a fitted effect of over 15% in size; also: potency is read from the fitted curve at half-maximal effect; as to activation: top concentration of the series differs between compounds). The procedure, abridged: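 Luminescent ERE-luciferase reporter, VM7Luc4E2 cells (endogenous ER-alpha); 10.0nM ICI-182,780 final; 15-point compound titration; 22hr at 37C; ONE-Glo, 30min RT.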

A short description of experiment [8]: qHTS assay to identify small molecule agonists or antagonists of the thyroid stimulating hormone receptor (TSHR) signaling pathway - wild type cell line counter screen (AID 1259384; calls by dose curve). The procedure, abridged:
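Counter screen in untransfected Hek293: compounds (15-point titration, triplicate) plus phosphodiesterase inhibitor Ro20-1724 added after 18 h plating; 30 min RT. Intracellular cAMP via competitive d2/cryptate immunoassay, 1 h incubation.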

Experiment [9] addresses Thyrotropin receptor (Homo sapiens) (UniProt P16473). The experiment is described as follows: qHTS assay to identify small molecule antagonists of the thyroid stimulating hormone receptor (TSHR) signaling pathway (AID 1259385; calls by dose curve; also: nearly all actives have a fitted effect of over 20% in size; also: potency is read from the fitted curve at half-maximal effect). In outline: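 Antagonist mode: compound-treated TSHR-expressing HEK293 cells were stimulated with 1.5 ng/mL TSH (final) in presence of Ro20-1724 for 30 min at RT. HTRF cAMP detection after 1 h; each compound tested at 15 concentrations, triplicate.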

Experiment [10] can be described thus: qHTS assay to identify small molecule agonists of the estrogen receptor alpha (ER-alpha) signaling pathway in the presence of an antagonist - cell viability counter screen (AID 1259386).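 Also: cells exposed to compounds for 22 h at 37 °C before the viability read; nearly all actives have a fitted effect of over 30% in size.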 Also: potency is read from the fitted curve at half-maximal effect. The procedure, abridged: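 Using estrogen-depleted VM7Luc4E2 cells, the 15-concentration compound series was applied together with 10.0nM ICI-182,780 and incubated 22hr at 37C/5% CO2. Cell viability was then scored by CellTiter-Fluor.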

For experiment [11], the target named is Progesterone receptor (Homo sapiens) (UniProt P06401). The experiment is described as follows: qHTS assay to identify small molecule agonists of the progesterone receptor (PR) signaling pathway (AID 1346784; calls by dose curve; also: nearly all actives have a fitted effect of over 30% in size). In outline:
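Compounds were tested for PR agonism in HEK 293T cells bearing a beta-lactamase gene under UAS control. Treatment lasted 16 hr at 37C; signal came from fluorescence of a FRET substrate.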

Experiment [12] in a line: qHTS assay to identify small molecule antagonists of the progesterone receptor (PR) signaling pathway - cell viability counter screen (AID 1346798). Also: series mostly up to about 92 µM; nearly all actives have a fitted effect of over 50% in size. In outline:
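Following a 4 hr attachment, PR-UAS-bla HEK293T cells in charcoal-stripped FBS medium were exposed to compounds with R5020 for 16 hr; CellTiter-Glo was added and luminescence read after 30 min at room temperature.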

Experiment [13] in a line: qHTS assay to identify small molecule agonists of the progesterone receptor (PR) signaling pathway - cell viability counter screen (AID 1346799; calls by dose curve; also: nearly all actives have a fitted effect of over 45% in size). In outline:
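Here, 3,000 PR-UAS-bla HEK293T cells per well were treated with compounds for 16 hr after a 6 hr preincubation at 37C and 5% CO2; cell viability is the CellTiter-Glo luminescence signal.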

Experiment [14] in a line: qHTS assay to identify small molecule antagonists of the TGF-beta/Smad signaling pathway - cell viability counter screen (AID 1346824). Also: nearly all actives have a fitted effect of over 50% in size. In outline:
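Cytotoxicity counter-screen run in the same wells as the beta-lactamase Smad reporter read: CellTiter-Glo luminescence after 30 min at room temperature. HEK 293T SBE-bla cells had 5 hr compound exposure at 37 C with TGF-beta1 (0.25 ng/mL stock).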

The nature of experiment [15]: qHTS assay to identify small molecule agonists of the TGF-beta/Smad signaling pathway - cell viability counter screen (AID 1346829). Also: top concentration of the series differs between compounds; nearly all actives have a fitted effect of over 45% in size. The procedure, abridged: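 Luminescence from CellTiter-Glo, read after a 30 min room-temperature incubation, gives cell viability of SBE-bla HEK 293T cells treated 5 hr with compounds at 37 C.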
Experiment [16] is described as follows: qHTS assay to identify small molecule agonists of the TGF-beta/Smad signaling pathway (AID 1346859; active = well fitted activation curve with a large enough effect in the signal ratio in the repeat runs, not every such curve was filed as active; the % refers to the signal ratio; also: series mostly up to about 77 µM). The procedure, abridged:
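Each well held 4,000 SBE-bla HEK 293T cells incubated overnight before compound addition; 5 hr later the cleavable FRET substrate went on for 2 hr at room temperature, and fluorescence was read at two emissions.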

Experiment [17] concerns the target Thyrotropin-releasing hormone receptor (Homo sapiens) (UniProt P34981). The experiment is described as follows: qHTS assay to identify small molecule antagonists of the thyrotropin-releasing hormone receptor (TRHR) signaling pathway (AID 1346877; active = well fitted inhibition curve with a large enough effect in the repeat runs, not every such curve was filed as active; also: series mostly up to about 51 µM). The procedure, abridged: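 Calcium signal in dye-loaded TRHR/HEK293 cells; compounds added 5 min before TRH (1 nM final); fluorescence monitored 3 min at 1 s steps.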

For experiment [18] the target is unchanged. Nature of the experiment: qHTS assay to identify small molecule agonists of the thyrotropin-releasing hormone receptor (TRHR) signaling pathway (AID 1346891; calls by dose curve; also: series mostly up to about 58 µM). The procedure, abridged: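 Screening of agonists relied on calcium signalling in HEK293 cells expressing human TRHR: dye loading 2 h at 37 °C preceded compound addition and a 3-min fluorescence time course.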

Experiment [19] concerns the target Progesterone receptor (Homo sapiens) (UniProt P06401). The experiment is described as follows: qHTS assay to identify small molecule antagonists of the progesterone receptor (PR) signaling pathway (AID 1346795; active = well fitted inhibition curve with a large enough effect in the signal ratio in the repeat runs, not every such curve was filed as active; the % refers to the signal ratio). In outline: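 In HEK293T cells bearing the PR-UAS-bla reporter, compound effects on promegestone-driven (1 nM) beta-lactamase expression are assessed after 16 hr using a fluorescent FRET substrate incubated 2 hr at room temperature.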

For experiment [20], the target named is Estrogen receptor beta (Homo sapiens) (UniProt Q92731). The experiment is described as follows: qHTS assay to identify small molecule antagonists of the estrogen receptor beta (ER-beta) signaling pathway (AID 1259378; active = well fitted inhibition curve with a large enough effect in the signal ratio in the repeat runs, not every such curve was filed as active; the % refers to the signal ratio). In outline:
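Antagonist mode: compounds added to beta-lactamase reporter HEK293T ER-beta-UAS cells stimulated with E2 (1nM final), 16 hr at 37C. LiveBLAzer B/G FRET substrate, 2 hours room temperature, fluorescence read-out.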

Estrogen receptor (Homo sapiens), sequence (P03372 whole entry, looked up): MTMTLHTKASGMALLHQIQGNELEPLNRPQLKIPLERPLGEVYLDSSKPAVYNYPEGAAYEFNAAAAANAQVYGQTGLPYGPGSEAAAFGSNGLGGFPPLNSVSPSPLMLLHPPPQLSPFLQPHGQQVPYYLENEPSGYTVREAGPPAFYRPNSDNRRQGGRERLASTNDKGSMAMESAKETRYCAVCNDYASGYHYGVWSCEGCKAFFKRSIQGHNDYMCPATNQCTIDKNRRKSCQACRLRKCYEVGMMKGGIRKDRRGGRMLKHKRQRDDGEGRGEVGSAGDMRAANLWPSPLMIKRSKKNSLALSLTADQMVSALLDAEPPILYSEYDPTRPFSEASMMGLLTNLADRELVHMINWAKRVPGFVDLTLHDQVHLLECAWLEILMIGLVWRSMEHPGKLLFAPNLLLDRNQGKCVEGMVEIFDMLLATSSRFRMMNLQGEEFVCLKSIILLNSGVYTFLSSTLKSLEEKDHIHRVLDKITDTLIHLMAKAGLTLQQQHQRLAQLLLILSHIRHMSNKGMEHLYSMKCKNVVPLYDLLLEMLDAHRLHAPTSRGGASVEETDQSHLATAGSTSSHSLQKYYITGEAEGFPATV
Thyrotropin-releasing hormone receptor (Homo sapiens), sequence (P34981 whole entry, looked up): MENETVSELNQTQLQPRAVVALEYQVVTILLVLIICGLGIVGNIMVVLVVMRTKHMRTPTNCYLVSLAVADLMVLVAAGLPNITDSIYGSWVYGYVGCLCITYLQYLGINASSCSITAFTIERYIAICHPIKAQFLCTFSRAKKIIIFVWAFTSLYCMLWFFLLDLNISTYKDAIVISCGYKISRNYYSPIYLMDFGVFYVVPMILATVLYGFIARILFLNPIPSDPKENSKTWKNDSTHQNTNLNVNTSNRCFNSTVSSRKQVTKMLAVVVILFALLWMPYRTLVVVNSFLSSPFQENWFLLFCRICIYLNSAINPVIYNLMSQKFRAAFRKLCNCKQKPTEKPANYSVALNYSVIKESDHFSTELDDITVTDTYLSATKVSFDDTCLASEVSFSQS
Progesterone receptor (Homo sapiens), sequence (P06401 whole entry, looked up): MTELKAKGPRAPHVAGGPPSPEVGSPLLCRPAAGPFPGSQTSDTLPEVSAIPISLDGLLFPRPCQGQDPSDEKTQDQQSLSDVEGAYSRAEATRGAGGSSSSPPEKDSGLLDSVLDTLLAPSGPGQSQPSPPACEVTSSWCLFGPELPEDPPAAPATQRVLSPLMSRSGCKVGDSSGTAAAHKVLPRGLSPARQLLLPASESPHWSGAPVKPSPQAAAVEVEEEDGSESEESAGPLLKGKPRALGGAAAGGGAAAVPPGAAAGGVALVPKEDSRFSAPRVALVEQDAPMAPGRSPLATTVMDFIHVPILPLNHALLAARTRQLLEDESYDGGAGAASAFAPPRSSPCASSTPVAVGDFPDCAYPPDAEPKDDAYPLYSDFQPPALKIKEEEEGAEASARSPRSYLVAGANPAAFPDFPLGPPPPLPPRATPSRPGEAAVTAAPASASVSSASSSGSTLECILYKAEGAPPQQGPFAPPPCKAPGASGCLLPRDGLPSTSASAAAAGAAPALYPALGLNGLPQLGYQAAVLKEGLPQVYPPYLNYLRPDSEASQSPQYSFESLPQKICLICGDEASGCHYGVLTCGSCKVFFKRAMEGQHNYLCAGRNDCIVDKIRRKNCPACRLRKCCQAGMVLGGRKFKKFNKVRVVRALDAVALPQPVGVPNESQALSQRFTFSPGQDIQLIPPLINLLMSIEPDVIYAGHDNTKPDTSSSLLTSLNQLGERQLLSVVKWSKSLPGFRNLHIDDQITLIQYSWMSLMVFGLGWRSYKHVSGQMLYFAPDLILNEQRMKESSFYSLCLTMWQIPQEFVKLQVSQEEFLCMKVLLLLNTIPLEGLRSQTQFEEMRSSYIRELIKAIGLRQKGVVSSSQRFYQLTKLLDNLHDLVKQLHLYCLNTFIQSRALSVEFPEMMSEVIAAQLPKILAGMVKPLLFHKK
Thyrotropin receptor (Homo sapiens), sequence (P16473 whole entry, looked up): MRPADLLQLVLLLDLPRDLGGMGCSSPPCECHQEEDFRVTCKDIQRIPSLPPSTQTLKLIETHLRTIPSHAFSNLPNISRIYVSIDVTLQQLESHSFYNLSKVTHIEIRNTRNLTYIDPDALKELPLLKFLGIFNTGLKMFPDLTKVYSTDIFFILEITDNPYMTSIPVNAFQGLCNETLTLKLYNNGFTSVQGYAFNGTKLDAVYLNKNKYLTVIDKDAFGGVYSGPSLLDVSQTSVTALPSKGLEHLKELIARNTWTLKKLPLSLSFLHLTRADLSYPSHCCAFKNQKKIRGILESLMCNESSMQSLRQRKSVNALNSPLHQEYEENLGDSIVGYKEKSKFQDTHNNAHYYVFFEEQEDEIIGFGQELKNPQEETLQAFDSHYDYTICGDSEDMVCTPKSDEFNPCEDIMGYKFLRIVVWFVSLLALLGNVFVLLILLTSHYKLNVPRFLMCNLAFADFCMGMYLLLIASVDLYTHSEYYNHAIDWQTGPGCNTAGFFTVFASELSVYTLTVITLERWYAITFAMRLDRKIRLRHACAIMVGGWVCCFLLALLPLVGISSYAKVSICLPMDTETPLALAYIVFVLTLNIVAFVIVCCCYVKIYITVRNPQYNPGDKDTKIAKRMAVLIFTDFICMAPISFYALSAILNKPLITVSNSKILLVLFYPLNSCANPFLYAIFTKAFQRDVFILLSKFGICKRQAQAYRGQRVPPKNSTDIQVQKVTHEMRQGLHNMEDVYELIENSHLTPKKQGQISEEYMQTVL
Estrogen receptor beta (Homo sapiens), sequence (Q92731 whole entry, looked up): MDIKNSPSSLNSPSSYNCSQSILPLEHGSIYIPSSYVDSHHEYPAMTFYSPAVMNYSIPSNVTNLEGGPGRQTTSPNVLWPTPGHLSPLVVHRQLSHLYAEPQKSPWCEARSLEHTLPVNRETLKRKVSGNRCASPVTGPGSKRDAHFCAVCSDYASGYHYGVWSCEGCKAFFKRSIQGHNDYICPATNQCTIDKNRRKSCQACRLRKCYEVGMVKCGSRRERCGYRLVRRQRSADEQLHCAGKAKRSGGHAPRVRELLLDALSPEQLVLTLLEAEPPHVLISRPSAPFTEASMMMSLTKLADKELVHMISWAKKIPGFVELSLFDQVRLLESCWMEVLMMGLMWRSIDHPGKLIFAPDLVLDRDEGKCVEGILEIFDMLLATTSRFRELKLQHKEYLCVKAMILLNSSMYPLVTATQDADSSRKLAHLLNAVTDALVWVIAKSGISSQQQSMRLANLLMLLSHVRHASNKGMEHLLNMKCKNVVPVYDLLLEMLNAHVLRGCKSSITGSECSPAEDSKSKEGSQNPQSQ
Androgen receptor (Homo sapiens), sequence (P10275 whole entry, looked up): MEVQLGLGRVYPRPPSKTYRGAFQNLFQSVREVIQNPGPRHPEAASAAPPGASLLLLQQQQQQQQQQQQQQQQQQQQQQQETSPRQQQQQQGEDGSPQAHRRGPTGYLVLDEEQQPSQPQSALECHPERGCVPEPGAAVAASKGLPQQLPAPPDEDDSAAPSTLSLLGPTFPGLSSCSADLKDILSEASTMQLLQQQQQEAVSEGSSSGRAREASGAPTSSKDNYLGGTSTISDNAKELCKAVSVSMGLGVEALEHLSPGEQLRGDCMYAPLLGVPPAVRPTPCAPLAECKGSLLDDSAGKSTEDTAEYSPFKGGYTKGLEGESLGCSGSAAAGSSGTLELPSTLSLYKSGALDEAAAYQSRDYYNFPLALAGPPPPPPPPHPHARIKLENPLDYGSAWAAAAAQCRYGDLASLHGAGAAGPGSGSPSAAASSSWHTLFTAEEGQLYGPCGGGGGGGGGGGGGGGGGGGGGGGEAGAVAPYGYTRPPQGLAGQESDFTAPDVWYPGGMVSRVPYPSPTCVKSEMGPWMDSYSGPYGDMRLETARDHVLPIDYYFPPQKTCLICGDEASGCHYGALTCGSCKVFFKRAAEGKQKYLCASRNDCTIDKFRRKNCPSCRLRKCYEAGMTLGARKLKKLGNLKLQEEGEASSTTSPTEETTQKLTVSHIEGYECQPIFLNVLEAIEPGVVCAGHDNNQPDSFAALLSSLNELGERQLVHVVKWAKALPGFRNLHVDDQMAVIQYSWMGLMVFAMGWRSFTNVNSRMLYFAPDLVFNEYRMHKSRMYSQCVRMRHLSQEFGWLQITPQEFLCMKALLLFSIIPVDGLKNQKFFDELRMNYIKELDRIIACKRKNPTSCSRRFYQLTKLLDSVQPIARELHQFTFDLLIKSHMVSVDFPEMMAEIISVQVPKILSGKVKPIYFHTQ

With `CN(CCCC(O)c1cccnc1)N=O` (stereo unspecified), the Potency entry in [1], in experiment [2], in experiment [3], in experiment [4], in experiment [5] and in experiment [6] was “inactive” each time. For the same compound, the Potency entry in experiment [7], in experiment [9], in experiment [10], in experiment [11], in experiment [12] and in experiment [13] was “inactive” throughout. The Potency entry in experiment [14], in experiment [15], in [17] and in experiment [18] was “inactive” throughout. For the same compound, the compound was called inactive in experiment [8] and in [16].
In the case of `COCC(=O)N(c1c(C)cccc1C)[C@H](C)C(=O)OC`, the Potency result in experiment [1], in experiment [2], in experiment [3], in experiment [4], in experiment [6] and in experiment [7] was “inactive” in each case. The Potency entry in experiment [9], in experiment [10], in experiment [11], in experiment [19], in experiment [15] and in experiment [17] was “inactive” in each case. Also, the Potency result in experiment [18] is “inactive”. Besides, the call in [16] was inactive.
Take `OC(Cc1ccccc1Cl)(Cn1cncn1)C1(Cl)CC1` (stereo unspecified): the Potency in experiment [1] is 12.2 µM (active). In addition, the Potency entry in experiment [2], in experiment [3], in experiment [4], in experiment [7], in experiment [9] and in experiment [10] was “inactive” each time. For the same compound, the Potency result in experiment [11], in experiment [14] and in [15] was “inactive” in each case. The result in experiment [8] and in experiment [16] was inactive.
Take `OC(c1ccc(Cl)cc1)(c1ccc(Cl)cc1)C(Cl)(Cl)Cl`: the Potency entry in [1], in [2], in [20], in experiment [4], in experiment [7] and in experiment [10] was “inactive” throughout. Besides, the Potency entry in experiment [11], in experiment [13], in experiment [14] and in experiment [15] was “inactive” in each case. The call in experiment [8] and in [16] was inactive. The Potency in experiment [9] was 68.6 µM (active).
With `CN(C)CCc1c[nH]c2cccc(O)c12`, the Potency in experiment [1] is 53.9 µM (active). Moreover, the Potency entry in experiment [2], in experiment [3], in experiment [4], in experiment [6], in [10] and in experiment [11] was “inactive” each time. Further, the Potency result in [14] and in experiment [15] was “inactive” each time. Moreover, the outcome in experiment [16] was inactive.
For `CC1(c2ccc(Oc3ccccc3)cc2)OC(=O)N(Nc2ccccc2)C1=O` (stereo unspecified), the Potency was 6.15 µM (active) in experiment [1], 24.5 µM (active) in experiment [3] and 30.8 µM (active) in experiment [10]. Moreover, the Potency result in experiment [2], in [6], in experiment [7], in [11], in experiment [15] and in experiment [17] was “inactive” throughout. Besides, the result in [8] and in experiment [16] was inactive.
Regarding `ClC(Cl)=C(Cl)Cl`, the Potency result in experiment [1], in experiment [2], in [3], in [4], in experiment [6] and in experiment [9] was “inactive” each time. The Potency result in [10], in experiment [11], in experiment [19], in experiment [13], in experiment [14] and in experiment [15] was “inactive” in each case. Besides, the Potency entry in [17] and in experiment [18] was “inactive” each time. In experiment [16], the call was inactive.
For `CC(C)CCCCCOC(=O)c1ccccc1C(=O)OCCCCCC(C)C`, in [1], the Potency is 17 µM (active). The Potency result in [2], in [3], in experiment [6], in experiment [9], in experiment [10] and in experiment [11] was “inactive” throughout. Besides, the Potency result in experiment [12], in experiment [13], in experiment [14], in [17] and in [18] was “inactive” in each case. Besides, the call in experiment [8] and in experiment [16] was inactive.
As to `Nc1ccccc1C(=O)OC/C=C/c1ccccc1`, the Potency result in experiment [1], in [2], in experiment [3], in experiment [6], in [9] and in experiment [12] was “inactive” throughout. Moreover, the Potency entry in experiment [13], in experiment [14], in [15], in [17] and in experiment [18] was “inactive” each time. For the same compound, the Potency was 21.7 µM (active) in experiment [4] and 12.2 µM (active) in experiment [7]. Further, the compound was classed as inactive in experiment [16].
